Assay results as given in PubChem BioAssay (EPA / NIEHS).
Results filed as inconclusive are left out. Activity calls are given as the source filed them. How the source made its calls, unless noted: active means hit-call score of the fitted dose curve at least 0.9, where 1 is the maximum; inactive means score below 0.9.

Legend:
[1] = read-out: Nuclear factor erythroid 2-related factor 2 (Homo sapiens) (UniProt Q16236); assay: LTEA_HepaRG_NFE2L2: Life Technologies and Expression Analysis (LTEA) Assay for Nuclear factor erythroid 2-related factor 2 (NFE2L2) Transcription Factor using HepaRG (AID 2283527); conditions: mRNA level, 48 h; actives raise or lower the signal;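 further: TaqMan qRT-PCR transcript level normalised to ACTB GAPDH and POLR2A housekeeping genes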
Procedure, shortened: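 Differentiated human HepaRG cells in serum-free induction medium were exposed for 48 h to eight concentrations (top 100 uM, half-log dilutions, 0.5% DMSO), in duplicate. NFE2L2 mRNA was quantified by TaqMan qRT-PCR, normalized to ACTB, GAPDH and POLR2A, with bidirectional fitting versus DMSO.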

[2] = read-out: succinate dehydrogenase complex iron sulfur subunit B (SDHB), SDHB (gene 6390); assay: LTEA_HepaRG_SDHB: Life Technologies and Expression Analysis (LTEA) Assay for succinate dehydrogenase complex iron sulfur subunit B (SDHB) using HepaRG (AID 2283528); conditions: mRNA level, 48 h; actives raise or lower the signal
Procedure, shortened: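 HepaRG cells (~100,000/well, plated 48 h) exposed in duplicate for 48 h in serum-free induction medium to 8-point half-log series from 100 uM in 0.5% DMSO; mRNA by qRT-PCR normalised to ACTB, GAPDH, POLR2A; bidirectional fit versus DMSO.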

[3] = read-out: Signal transducer and activator of transcription 3 (Homo sapiens) (UniProt P40763); assay: LTEA_HepaRG_STAT3: Life Technologies and Expression Analysis (LTEA) Assay for Signal transducer and activator of transcription (STAT3) using HepaRG (AID 2283529); conditions: mRNA level, 48 h; actives raise or lower the signal
Procedure, shortened: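 Differentiated human HepaRG cells in serum-free induction medium were exposed in duplicate for 48 h to eight half-log concentrations up to 100 uM in 0.5% DMSO. STAT3 mRNA was quantified by TaqMan qRT-PCR, normalized to ACTB, GAPDH and POLR2A, and fitted bidirectionally against DMSO.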

[4] = read-out: solute carrier (SLCO1B1), SLCO1B1 (gene 10599); assay: LTEA_HepaRG_SLCO1B1: Life Technologies and Expression Analysis (LTEA) Assay for solute carrier (SLCO1B1) using HepaRG (AID 2283530); conditions: mRNA level, 48 h; actives raise or lower the signal
Procedure, shortened: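 SLCO1B1 transcript levels were quantified by TaqMan qRT-PCR using three housekeeping genes for normalization. This followed 48 h chemical exposure (100 uM top, half-log, 8 points, 0.5% DMSO) of HepaRG liver cells, with gain or loss fitted relative to DMSO.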

[5] = read-out: sulfotransferase 2A1 (SULT2A1), SULT2A1 (gene 6822); assay: LTEA_HepaRG_SULT2A1: Life Technologies and Expression Analysis (LTEA) Assay for sulfotransferase 2A1 (SULT2A1) using HepaRG (AID 2283531); conditions: mRNA level, 48 h; actives raise or lower the signal
Procedure, shortened: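 Expression change of SULT2A1, by qRT-PCR with three housekeeping-gene normalization, was scored bidirectionally versus DMSO. Cells: differentiated HepaRG, dosed in duplicate for 48 h across 8 points, highest 100 µM, half-log dilution, 0.5% DMSO.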

[6] = read-out: Transforming Growth Factor (TGFA), TGFA (gene 7039); assay: LTEA_HepaRG_TGFA: Life Technologies and Expression Analysis (LTEA) Assay for Transforming Growth Factor (TGFA) using HepaRG (AID 2283532); conditions: mRNA level, 48 h; actives raise or lower the signal
Procedure, shortened: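 Differentiated human HepaRG cells, plated 48 h then switched to serum-free induction medium, were exposed in duplicate for 48 h to 8-point half-log series from 100 uM in 0.5% DMSO. TGFA mRNA measured by qRT-PCR, normalized to ACTB/GAPDH/POLR2A, bidirectional fit versus DMSO.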

[7] = read-out: Transforming Growth Factor (TGFB1), TGFB1 (gene 7040); assay: LTEA_HepaRG_TGFB1: Life Technologies and Expression Analysis (LTEA) Assay for Transforming Growth Factor (TGFB1) Transporter using HepaRG (AID 2283533); conditions: mRNA level, 48 h; actives raise or lower the signal
Procedure, shortened: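 TGFB1 transcript measured by qRT-PCR with normalisation to three housekeeping genes (ACTB, GAPDH, POLR2A); human HepaRG line treated in duplicate for 48 hr with an 8-point series topping at 100 uM, 0.5% DMSO vehicle, bidirectionally fitted.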

TIMP1, TIMP1 (gene 7076) = assay: LTEA_HepaRG_TIMP1: Life Technologies and Expression Analysis (LTEA) Assay for TIMP1 using HepaRG (AID 2283534); conditions: mRNA level, 48 h; actives raise or lower the signal
Procedure, shortened: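 Bidirectional change in TIMP1 transcript versus 0.5% DMSO, measured by TaqMan qRT-PCR with three housekeeping genes for normalization. HepaRG human liver cells dosed 48 h in duplicate, top concentration 100 uM with half-log dilutions.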

[8] = read-out: Tumor necrosis factor receptor 1 (TNFRSF1A), TNFRSF1A (gene 7132); assay: LTEA_HepaRG_TNFRSF1A: Life Technologies and Expression Analysis (LTEA) Assay for Tumor necrosis factor receptor 1 (TNFRSF1A) using HepaRG (AID 2283535); conditions: mRNA level, 48 h; actives raise or lower the signal
Procedure, shortened: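 mRNA measured by qRT-PCR (TaqMan, Fluidigm arrays) against ACTB/GAPDH/POLR2A housekeepers after 48 h chemical exposure of HepaRG cells. Top concentration 100 uM, half-log 8-point series, duplicates; vehicle 0.5% DMSO, both fit directions.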

[9] = read-out: Thyroid Hormone Responsive (THRSP), THRSP (gene 7069); assay: LTEA_HepaRG_THRSP: Life Technologies and Expression Analysis (LTEA) Assay for Thyroid Hormone Responsive (THRSP) using HepaRG (AID 2283536); conditions: mRNA level, 48 h; actives raise or lower the signal
Procedure, shortened: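 Differentiated human HepaRG cells were exposed in duplicate for 48 h in serum-free induction medium to eight concentrations (top 100 uM, half-log steps, 0.5% DMSO). Expression was quantified by TaqMan qRT-PCR, normalized to ACTB, GAPDH and POLR2A, with bidirectional fitting against DMSO.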

[10] = read-out: Cellular tumor antigen p53 (Homo sapiens) (UniProt P04637); assay: LTEA_HepaRG_TP53: Life Technologies and Expression Analysis (LTEA) Assay for Tumor Protein P53 (TP53) using HepaRG (AID 2283537); conditions: mRNA level, 48 h; actives raise or lower the signal
Procedure, shortened: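 Differentiated HepaRG cells in serum-free induction medium exposed 48 h in duplicate to 8 half-log concentrations, top 100 uM, 0.5% DMSO. TP53 mRNA by TaqMan qRT-PCR (Fluidigm), normalized to ACTB, GAPDH, POLR2A; fitted bidirectionally versus DMSO.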

[11] = read-out: UDP glucuronosyltransferase (UGT1A1), UGT1A1 (gene 54658); assay: LTEA_HepaRG_UGT1A1: Life Technologies and Expression Analysis (LTEA) Assay for UDP glucuronosyltransferase (UGT1A1) using HepaRG (AID 2283538); conditions: mRNA level, 48 h; actives raise or lower the signal
Procedure, shortened: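 Differentiated human HepaRG cells in serum-free induction medium were exposed in duplicate for 48 h to eight half-log concentrations up to 100 uM in 0.5% DMSO. UGT1A1 mRNA was quantified by TaqMan qRT-PCR, normalized to ACTB, GAPDH and POLR2A, and fitted bidirectionally against DMSO.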

[12] = read-out: UDP glucuronosyltransferase (UGT1A6), UGT1A6 (gene 54578); assay: LTEA_HepaRG_UGT1A6: Life Technologies and Expression Analysis (LTEA) Assay for UDP glucuronosyltransferase (UGT1A6) using HepaRG (AID 2283539); conditions: mRNA level, 48 h; actives raise or lower the signal
Procedure, shortened: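 Expression was quantified by TaqMan qRT-PCR on Fluidigm arrays with ACTB/GAPDH/POLR2A normalization and bidirectional fitting against 0.5% DMSO. HepaRG cells (~100,000/well) were treated in duplicate for 48 h at eight half-log concentrations up to 100 uM in serum-free induction medium.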

[13] = read-out: X-box binding protein 1 (XBP1), XBP1 (gene 7494); assay: LTEA_HepaRG_XBP1: Life Technologies and Expression Analysis (LTEA) Assay for X-box binding protein 1 (XBP1) using HepaRG (AID 2283540); conditions: mRNA level, 48 h; actives raise or lower the signal
Procedure, shortened: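 XBP1 transcript by qRT-PCR (housekeeping-normalized: ACTB, GAPDH, POLR2A) after 48 h chemical treatment of HepaRG cells, 8-point half-log series topping at 100 uM, vehicle 0.5% DMSO. Gain and loss of signal fitted relative to DMSO.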

[14] = LTEA_HepaRG_LDH_cytotoxicity: Cytotoxicity Assessment in the Life Technologies and Expression Analysis (LTEA) Assay (AID 2283563; active means hit-call score of the fitted dose curve at least 0.9, where 1 is the maximum)
Procedure, shortened: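 LDH release into culture medium read after 48 h chemical treatment of HepaRG cells. Duplicate wells, eight-point half-log series topping at 100 uM, 0.5% DMSO vehicle and baseline.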

[15] = Tanguay_ZF_120hpf_MORT_legacy: (Legacy) Oregon State University Tanguay Lab 120 Hour Post-fertilization zebrafish Assay for Mortality (AID 2283633; active means hit-call score of the fitted dose curve at least 0.9, where 1 is the maximum)
Procedure, shortened: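 Static waterborne exposure from 6 to 120 hpf at 28C of single dechorionated wild-type (5D) embryos per well, 0.64% DMSO final. Death recorded present/absent by brightfield at 24 and 120 hpf.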

[16] = Tanguay_ZF_120hpf_YSE_legacy: (Legacy) Oregon State University Tanguay Lab 120 Hour Post-fertilization zebrafish Assay for Yolk Sac Edema (AID 2283634; active means hit-call score of the fitted dose curve at least 0.9, where 1 is the maximum)
Procedure, shortened: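 Presence or absence of yolk sac edema was recorded at 120 hpf in surviving larvae. These were wild-type Tropical 5D embryos, chorion removed at 4 hpf, held in static exposure at 28C from 6 hpf with 0.64% DMSO vehicle.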

[17] = Tanguay_ZF_120hpf_EYE_legacy: (Legacy) Oregon State University Tanguay Lab 120 Hour Post-fertilization zebrafish Assay for Eye Malformation (AID 2283636; active means hit-call score of the fitted dose curve at least 0.9, where 1 is the maximum;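 further: binary presence or absence of eye malformation scored by brightfield in 120 hpf larvae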)
Procedure, shortened: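 Dechorionated wild-type Tropical 5D zebrafish embryos were exposed statically from 6 hpf, one per well, to 120 hpf at 28C in sealed, foil-covered plates with 0.64% DMSO. Eye malformation was scored present/absent by brightfield microscopy against DMSO controls.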

[18] = Tanguay_ZF_120hpf_SNOU_legacy: (Legacy) Oregon State University Tanguay Lab 120 Hour Post-fertilization zebrafish Assay for Snout Malformation (AID 2283637; active means hit-call score of the fitted dose curve at least 0.9, where 1 is the maximum)
Procedure, shortened: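 Tropical 5D wild-type zebrafish embryos, dechorionated with pronase at 4 hpf, were exposed singly from 6 hpf to 120 hpf statically at 28C in 0.64% DMSO. Snout malformation was scored present/absent by brightfield microscopy, fitted against DMSO.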

[19] = Tanguay_ZF_120hpf_JAW_legacy: (Legacy) Oregon State University Tanguay Lab 120 Hour Post-fertilization zebrafish Assay for Jaw Malformation (AID 2283638; active means hit-call score of the fitted dose curve at least 0.9, where 1 is the maximum)
Procedure, shortened: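 Binary jaw-malformation call at 120 hpf by brightfield microscopy. Embryos (Tropical 5D strain, chorion removed at 4 hpf) were dosed statically at 6 hpf, one per well, at 28C with 0.64% DMSO. Embryos that died were not scored.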

Measured: outcome

Chain of Signal transducer and activator of transcription 3 (Homo sapiens) (P40763 whole entry, looked up): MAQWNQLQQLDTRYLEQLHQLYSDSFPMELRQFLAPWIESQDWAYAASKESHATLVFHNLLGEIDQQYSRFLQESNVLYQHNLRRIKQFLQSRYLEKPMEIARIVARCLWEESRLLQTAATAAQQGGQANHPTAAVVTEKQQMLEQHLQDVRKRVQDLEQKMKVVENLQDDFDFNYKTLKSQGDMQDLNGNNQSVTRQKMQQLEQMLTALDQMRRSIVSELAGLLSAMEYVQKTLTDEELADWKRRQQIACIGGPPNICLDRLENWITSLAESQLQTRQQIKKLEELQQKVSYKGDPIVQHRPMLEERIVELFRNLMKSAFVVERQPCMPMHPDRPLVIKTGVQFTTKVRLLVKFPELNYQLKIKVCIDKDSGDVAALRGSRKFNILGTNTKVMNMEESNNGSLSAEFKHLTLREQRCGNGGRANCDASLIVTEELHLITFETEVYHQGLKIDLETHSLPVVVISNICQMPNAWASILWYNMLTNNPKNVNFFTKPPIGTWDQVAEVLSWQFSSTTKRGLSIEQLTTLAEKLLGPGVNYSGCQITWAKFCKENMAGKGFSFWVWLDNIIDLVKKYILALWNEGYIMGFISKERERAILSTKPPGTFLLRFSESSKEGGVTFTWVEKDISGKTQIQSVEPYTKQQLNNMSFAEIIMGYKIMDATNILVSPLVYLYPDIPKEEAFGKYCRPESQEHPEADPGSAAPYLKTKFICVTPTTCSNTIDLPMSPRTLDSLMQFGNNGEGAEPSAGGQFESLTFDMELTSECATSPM
Chain of Nuclear factor erythroid 2-related factor 2 (Homo sapiens) (Q16236 whole entry, looked up): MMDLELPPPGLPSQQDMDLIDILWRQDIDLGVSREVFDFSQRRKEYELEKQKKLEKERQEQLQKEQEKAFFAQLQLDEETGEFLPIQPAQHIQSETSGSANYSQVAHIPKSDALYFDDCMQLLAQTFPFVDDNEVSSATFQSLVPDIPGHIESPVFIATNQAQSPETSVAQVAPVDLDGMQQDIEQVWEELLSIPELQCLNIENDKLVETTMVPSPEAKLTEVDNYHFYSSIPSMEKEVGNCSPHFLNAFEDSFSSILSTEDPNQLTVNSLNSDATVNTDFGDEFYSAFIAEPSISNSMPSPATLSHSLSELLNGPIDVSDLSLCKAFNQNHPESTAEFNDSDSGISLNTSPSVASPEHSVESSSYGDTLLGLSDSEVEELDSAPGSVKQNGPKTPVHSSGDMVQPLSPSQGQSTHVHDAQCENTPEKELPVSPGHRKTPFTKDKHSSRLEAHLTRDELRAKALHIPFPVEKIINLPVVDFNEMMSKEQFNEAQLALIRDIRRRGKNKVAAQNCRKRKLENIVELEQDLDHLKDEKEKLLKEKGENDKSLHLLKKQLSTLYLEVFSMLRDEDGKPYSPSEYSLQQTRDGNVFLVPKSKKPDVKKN
Chain of Cellular tumor antigen p53 (Homo sapiens) (P04637 whole entry, looked up): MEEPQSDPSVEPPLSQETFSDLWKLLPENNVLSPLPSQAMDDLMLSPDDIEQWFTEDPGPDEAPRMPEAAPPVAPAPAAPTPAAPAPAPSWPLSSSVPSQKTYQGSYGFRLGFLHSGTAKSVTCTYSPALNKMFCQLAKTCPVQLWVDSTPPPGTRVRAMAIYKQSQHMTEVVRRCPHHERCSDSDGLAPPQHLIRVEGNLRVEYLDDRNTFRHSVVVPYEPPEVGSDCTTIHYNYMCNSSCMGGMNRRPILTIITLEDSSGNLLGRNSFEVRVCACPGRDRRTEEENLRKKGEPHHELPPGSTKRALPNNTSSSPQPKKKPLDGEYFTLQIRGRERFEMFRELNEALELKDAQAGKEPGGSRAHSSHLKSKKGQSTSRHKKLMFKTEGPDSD

CCC(C)=NO
inactive: [1] | [2] | [3] | [4] | [5] | [6] | [7] | TIMP1, TIMP1 (gene 7076) | [8] | [9] | [10] | [11] | [12] | [13] | [14] | [15] | [16] | [17] | [18] | [19]
